The sample as a whole holds a higher share of hits than the screen did.
Dicer processing: inhibitors of human Dicer processing of pre-microRNA; cat-ELCCA pre-miR-21 Dicer processing, chemiluminescence; hits give high values; AID 1347074; 47,000 tested, 6% active; z-score at 25 µM; in the data active means z-score above about 3, passing the limit was not always enough;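 further: higher signal means more uncleaved substrate so more Dicer inhibition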
Numbers stand for hits; – = inactive; ! = not active in a repeat.

SMILES	Dicer processing
Cc1ccc(C(=O)C(C)Sc2ccc(Cl)cc2)cc1Cl (configuration not stated)	–
CC1CCc2c(sc3ncn(CC(=O)O)c(=O)c23)C1 (configuration not stated)	–
O=C(CCSc1nc(-c2ccco2)cc(C(F)(F)F)n1)NCc1cccnc1	–
COc1ccc(C2SCCN2S(=O)(=O)c2ccc(Br)cc2)cc1 (configuration not stated)	3.7
Cc1nc2c(cnn2-c2ccccc2)c(=O)n1/N=C/c1cccs1	–
CC(C)Cn1c(Cc2ccccc2)nc2ccccc21	–
Cc1nc(N2CCCC2)ncc1S(=O)(=O)c1ccc(Cl)cc1	–
CCOC(=O)C(=CNc1cc(C)no1)C(=O)OCC	–
O=C1CCCc2c1cc(C(=O)O)c(=O)n2-c1ccccc1	3.7
COC(=O)c1ccc(N2C(=O)CSC2c2ccc(OC)cc2)cc1 (configuration not stated)	–
O=C(c1ccc(F)cc1)n1nccc1-c1csc(-c2ccccc2)n1	–
COc1ccc2sc(C)[n+](CCC(=O)O)c2c1	–
O=C(CSc1nnnn1-c1ccccc1)N1c2ccccc2Sc2ccccc21	–
CNCCCN1c2ccccc2CCc2ccccc21	5.6!
COc1ccc(OC)c(CN2CCN(Cc3ccc(SC)cc3)CC2)c1	–
COc1ccc2cc(-c3ccn[nH]3)ccc2c1	–
CCCCOC(=O)C1=C(C)NC2=C(C(=O)CC(C)(C)C2)C1c1ccc(O)c(OCC)c1 (configuration not stated)	–
Cn1c(-c2ccccc2)cnc1NCc1cc(Br)ccc1F	–
O=C(O)CSc1nc(SCC(=O)O)c2ccccc2n1	–
CCCCn1c(=O)oc2ccc(C)cc21	3.6
CC(C)(C)c1nc(Sc2ncc([N+](=O)[O-])s2)n[nH]1	–
COc1ccccc1NS(=O)(=O)c1ccc(Cl)s1	–
Cc1ccc(C(C2=C(O)CC(C)(C)CC2=O)C2C(=O)CC(C)(C)CC2=O)o1 (configuration not stated)	–
Brc1cccc(CSc2nc3ncccc3[nH]2)c1	–
CCOC(=O)c1c([N+](=O)[O-])c(C(C)(C)C)[nH]c(=O)c1C#N	–
SMILES	Dicer processing
CC1(C)CC(=O)c2cnc(NC(=O)Nc3ccccc3)nc2C1	–
COc1ccc(S(=O)(=O)N2CCSC2c2cc(OC)ccc2OC)cc1 (configuration not stated)	3.71
O=C(NCc1ccc(Cl)c(Cl)c1)c1c(C(F)(F)F)ccnc1Oc1ccccc1	–
Cn1c(=O)c2c(nc(C(N)=O)n2C)n(C)c1=O	–
Cc1cc(C)c2c(c1)-c1cc(C)nn1C(c1ccccc1O)N2 (configuration not stated)	–
COc1ccc(NC(=O)Nc2cccc(NC(=O)Nc3ccc(OC)cc3)c2F)cc1	–
CC12CN3CC(C)(CN(C1)C3c1ccccc1F)C2=O (configuration not stated)	–
Cc1ccc(-c2nnc(-c3ccccc3)o2)cc1	–
N#CC1=C(SCc2ccccc2)NC(=O)CC1c1ccc(Cl)cc1 (configuration not stated)	–
CN1CCN(Cc2c(O)ccc3c(=O)c(-c4ccccc4)c(C(F)(F)F)oc23)CC1	–
Cc1ccc(CN2C(=O)C(O)(c3c(C)[nH]c4ccccc34)c3ccccc32)cc1 (configuration not stated)	–
COc1cc(Br)cc(C2NC(=O)c3c(sc4c3CCN(C)C4)N2)c1O (configuration not stated)	–
O=C(O)c1cc(Cl)ccc1Sc1ccccc1CO	–
COc1cc(/C=C/c2[nH]c(=O)[nH]c(=O)c2[N+](=O)[O-])ccc1OCc1ccccc1Cl	–
CN(C)CCCNc1sc(-c2ccccn2)c([N+](=O)[O-])c1[N+](=O)[O-]	–
COc1cccc(-c2nn3c(-c4ccccc4)nnc3s2)c1	–
CCc1nc2nc(CSc3ccc(C)cc3)cc(=O)n2[nH]1	–
COc1ccc(C2SCCN2S(=O)(=O)c2ccc(F)cc2)cc1 (configuration not stated)	–
CCOC(=O)c1c(NC(=S)NCc2ccccc2)sc2c1CCN(C(=O)OCC)C2	3.7
CC1CCC2C(=O)N(c3ccc(N4C(=O)C5CCC(C)CC5C4=O)cc3)C(=O)C2C1 (configuration not stated)	–
CC(=O)Nc1ccc(C)c(N=Cc2ccc(Cl)c(Cl)c2)c1	–
ONC(=Nc1ccc(Cl)c(Cl)c1)c1ccccc1	–
COC(=O)Cc1ccc2oc3cc(OC)ccc3c(=O)c2c1	–
Cc1ccc(O)c(C2=NN3C(C2)c2ccccc2OC3c2ccncc2)c1 (configuration not stated)	–
Cc1cc(Cl)ccc1NCN1C(=O)CCC1=O	5.24
SMILES	Dicer processing
O=C(CC1(O)C(=O)N(Cc2ccccc2Cl)c2ccccc21)c1ccccn1 (configuration not stated)	–
O=[N+]([O-])c1cc(C(F)(F)F)ccc1Oc1ccc(F)cc1	–
Cc1ccc(-c2cnc(NCc3ccc(Br)cc3)n2C)cc1	3.3
CC(C)(C)n1cnc2cc(NCc3ccco3)ccc21	–
O=c1c(-c2ccccc2)coc2c(CN3CCCCC3)c(O)ccc12	–
COc1ccc(CCN2C(=O)C(Oc3ccccc3)C2c2ccc3c(c2)OCO3)cc1 (configuration not stated)	3.4
CCCCn1c(C2CC(=O)N(c3ccccc3)C2)nc2ccccc21 (configuration not stated)	–
N#C/C(=C\c1c(O)ccc2ccccc12)C(N)=O	–
CC(C)NC(=O)OCc1noc(-c2ccc(Cl)cc2)n1	–
Cc1cccc(Cn2nc(C(C)(C)C)cc2-c2nnc(SCC(=O)c3ccccc3)o2)c1	–
COc1ccc(C2=NN3C(C2)c2ccccc2OC3c2ccncc2)cc1OC (configuration not stated)	–
O=C1CCC(=O)N1CNc1ccc(F)cc1F	4.57
CCCCNC(=O)NCCNc1ccc(C(F)(F)F)cn1	–
CC(C)[C@H](NS(=O)(=O)c1ccc(F)cc1)C(=O)O	–
O=C(CCc1ccc(O)cc1)NNC(=S)Nc1cc(C(F)(F)F)cc(C(F)(F)F)c1	–
O=[N+]([O-])/C=C/c1c(-c2ccc3ccccc3c2)[nH]c2ccccc12	–
COc1ccc(C(=O)Nc2ccc(Oc3cccc(C(F)(F)F)c3)nc2)cc1OC	–
Cc1cc(C)c(N=C2SCC(=O)N2Cc2ccco2)c(C)c1	4.8
CCOC(=O)Cc1nc2ccccc2o1	–
Oc1c(C(c2ccc(F)cc2)N2CCCCC2)ccc2cccnc12 (configuration not stated)	3.71
COc1ccc2c(c1)CCC/C2=N\N=C(/N)SC	–
O=S(=O)(CCS(=O)(=O)c1cccs1)c1ccc(Cl)cc1	–
CSc1sc(-c2nc(C)cs2)c(C)c1-c1ccnc(SCc2ccc(Cl)cc2)n1	–
CCSc1nc2c(c(=O)[nH]1)C(c1cc(OC)ccc1OC)C1=C(CC(C)(C)CC1=O)N2 (configuration not stated)	–

Screening data as filed in PubChem.
